Bioassay records as filed in PubChem BioAssay.
Hits are enriched below; roughly 2.2% of the tested compounds scored in any of these assays.
Hsp70 act: Hsp70 transcriptional activation, primary screen; HeLa Hsp70 promoter luciferase reporter, luminescence; scaled: vehicle 0, proteasome-inhibitor control 100%; activation, % at 10 µM; 200,000 tested, 0.04% active; AID 1203;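 active = activation above the mean across all tested compounds plus 3 SD, cutoff set per campaign, cut at about 5.5% in these data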
GAA850 FXN act: frataxin GAA850 promoter activation; HEK293 lucGAA850 FXN promoter luciferase reporter, 24 h; percent of 10 µM SAHA response; activation, % at 6 µM; AID 540364; 360,000 tested, 0.56% active;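 active = activation above the average of all compounds screened plus 3 SD, cutoff fixed separately per campaign, cut at about 7.5% in these data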
SMARCA2 act: SMARCA2 function activation, primary screen; MG213 cells, MMTV-luciferase reporter, dexamethasone, overnight; activation, % at 9.1 µM; 370,000 tested, 1% active; AID 652017; in the data active = activation above about 7.8%
GalR3 antagonist: antagonists of human GalR3; AID 651719; 360,000 tested, 0.44% active; inhibition, % at 3 µM; O60755; HEK293 GalR3-CNG cAMP membrane potential fluorescence; galR3 body fused to GalR1 C-terminus;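 active = inhibition above the screen-wide average plus 3 SD, cut at about 13% in these data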;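 note: forskolin and galanin both at EC90 stimulate the cells; cAMP rise reported by CNG channel membrane potential dye signal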
Target sequence (O60755 1-299 limits assumed): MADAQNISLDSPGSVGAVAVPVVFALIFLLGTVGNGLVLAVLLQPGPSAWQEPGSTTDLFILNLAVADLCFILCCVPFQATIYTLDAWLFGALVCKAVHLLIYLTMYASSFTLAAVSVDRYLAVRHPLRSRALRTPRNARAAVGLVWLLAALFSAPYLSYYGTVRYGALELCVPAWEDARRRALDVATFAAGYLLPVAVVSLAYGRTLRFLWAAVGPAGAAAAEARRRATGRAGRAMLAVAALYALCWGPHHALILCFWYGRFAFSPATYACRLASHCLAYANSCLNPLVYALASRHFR
HIF act: HIF pathway transcriptional activation. U2OS HRE-luciferase reporter, luminescence; normalized: DMSO 0%, desferrioxamine 100%. AID 1910. activation, % at 7.5 µM (by protocol). 300,000 tested, 0.32% active;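 active = mean activation of at least 10% of the iron chelator positive control signal, with at least half of replicates also reaching 10%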
Numbers stand for hits; – = inactive; · = no result given.

SMILES	Hsp70 act	GAA850 FXN act	SMARCA2 act	GalR3 antagonist	HIF act
COC(=O)c1ccc(C(C(=O)NCc2ccccc2)N(Cc2ccco2)C(=O)c2cnccn2)cc1 (stereo not given)	–	–	–	–	174
COc1ccc(NC(=O)Nc2ccc(Br)cn2)cc1	–	–	–	–	40
O=C(NCCCN1CCN(c2ccccc2F)CC1)Nc1ccccc1[N+](=O)[O-]	–	–	–	–	252
O=C(Cn1c(-c2cncs2)nc2ccccc21)NC1CCCCC1	·	·	–	·	·
Cn1nc(CC(=O)NCc2ccc(C(F)(F)F)cc2)c2ccccc2c1=O	–	–	–	–	–
C#CCCCN([C@H](C(=O)OC)C(C)C)S(=O)(=O)c1ccccc1Br	·	·	–	·	·
COc1ccc(NC(=O)Nc2ccc(CC(=O)O)cc2)cc1	–	–	–	–	27
O=C1CCCc2oc3c(cc(NS(=O)(=O)c4ccc5c6c(cccc46)C(=O)N5)c4ccccc43)c21	·	–	–	41	–
COc1ccc(CN2C(=O)[C@]3(NCCc4c3[nH]c3ccc(OC)cc43)c3cc(Br)ccc32)cc1	·	·	–	·	·
CC(=O)N1c2cc(S(=O)(=O)Nc3c(C)n(C)n(-c4ccccc4)c3=O)c(Br)cc2CC1C (stereo not given)	·	·	–	·	·
COc1ccc(-c2nc3ccccc3[nH]2)cc1	–	–	–	–	–
CCN(CC)S(=O)(=O)c1ccc(N/N=C/c2ccc(O)cc2O)nc1	–	–	–	–	117
Cc1ccc(CNC(=O)OC(C)(C)C)c(/C=C/S(=O)(=O)NCCc2ccccc2)c1	·	·	–	·	·
CC(=O)Nc1ccc(OCC(C)CN2CCC(C(O)(c3ccccc3)c3ccccc3)CC2)cc1 (stereo not given)	·	·	–	·	·
CCN1CCCCC(NC(C)=O)C1=O (stereo not given)	·	·	–	·	·
O=C(c1ccc(OC2CCN(Cc3ccc(F)cc3)CC2)cc1)N1CCCC1	·	–	–	–	53
Cc1ccc(C(=O)CCNc2ccc(Br)cc2)o1	–	–	–	–	–
COC(=O)Nc1c(-c2ccccc2)nc2ccc(Cl)cn12	·	–	–	–	–
O=C(Cn1cnc2ccccc21)Nc1ccc(SC(F)F)cc1	–	–	–	74	–
Cc1cc(C)cc(NC(=O)c2cccc(NC(=O)c3ccco3)c2)c1	·	–	–	–	53
COC(=O)[C@]12CCCCC=C1N(Cc1ccc(OC)cc1)C(=O)[C@@H]2CC(=O)N1CCN(C(=O)c2ccco2)CC1	·	·	–	·	·
CCCC(=O)c1cc2c(cc1NC(=O)c1cccs1)OCCO2	–	–	–	–	–
O=C(NC1=NCCS1)c1cccc(NC(=O)c2ccco2)c1	–	–	–	–	12
Cn1c(=O)[nH]c(=O)c2c1nc(Br)n2CC(O)COc1ccccc1 (stereo not given)	–	–	7.9	–	–
Nc1ccc(C(=O)OCc2nc3ccccc3s2)cc1	–	–	–	–	–
SMILES	Hsp70 act	GAA850 FXN act	SMARCA2 act	GalR3 antagonist	HIF act
CCCCCOc1ccc(Br)cc1CSC(=N)N	–	–	–	19	–
O=C(CCc1ccccc1)N[C@H]1[C@H](OC(=O)c2cnccn2)CCC[C@]12C(=O)N(Cc1ccccc1)c1ccccc12	·	·	–	·	·
CN(Cc1ccccc1)C(=O)OCc1cn(Cc2cccc(F)c2)nn1	·	·	–	·	·
Cc1cc(C(=O)NCc2ccco2)on1	–	–	–	–	–
CCCOc1nccc2c1n(C)c(=O)n2C	·	·	–	·	·
Cc1cc(C(=O)O)oc(=O)c1	·	–	–	–	219
O=C(/C=C/c1cc(Br)ccc1O)c1ccco1	·	–	–	28	–
CCOC(=O)CNC(=O)CSc1nnc(-c2cccs2)o1	·	·	–	·	·
C#CCOc1ccc(/C=N/NC(=O)c2cccnc2)cc1OCC	–	–	–	–	–
O=C(c1ccc(OC2CCN(CCc3ccccc3)CC2)cc1)N1CCCC(CCCO)C1 (stereo not given)	·	–	–	–	44
COc1ccc(NS(=O)(=O)c2ccc(NC(=S)NC(=O)c3cccnc3)cc2)nn1	–	–	–	–	–
Clc1ccc(-c2nnc(SCc3cccc4ccccc34)n2Cc2ccco2)cc1	·	·	–	·	·
CCOc1cc(/C=N/NC(=O)c2cccnc2)ccc1OCc1ccc(C(=O)OC)o1	–	–	–	–	14
Cc1onc(-c2ccccc2)c1NC(=O)N(Cc1ccccc1)C(C)C	·	–	–	–	55
Cc1cc(C)c2sc(NNC(=O)c3ccc(S(=O)(=O)N4CCc5ccccc5C4)cc3)nc2c1	–	–	–	·	159
Oc1c(C(Nc2nccs2)c2ccc(C(F)(F)F)cc2)ccc2cccnc12 (stereo not given)	–	–	–	–	58
COc1ccc(NC(=O)NCCCN2CCN(c3ccc(F)cc3)CC2)cc1OC	·	·	–	·	·
Cc1ccc(C)c(CNS(=O)(=O)c2ccc3c(c2)C(C)(C)C(=O)N3C)c1	·	–	–	–	12
O=C(Nc1ccc2c(c1)OCO2)c1cc2nc(C3CC3)cc(C(F)(F)F)n2n1	–	–	·	·	–
CCOC(=O)c1ccc2nc3c(cc2c1)CCS3	–	12	–	–	–
COC(=O)C1CN(C2CCCC2)CCS(=O)(=O)N1Cc1cn(Cc2ccc(F)cc2)nn1 (stereo not given)	·	·	–	·	·
O=C(c1ccco1)n1c(=S)nc2ccccn21	–	–	7.9	–	–
COc1ccc2c(c1)nc(-c1cccc(Br)c1)c(=O)n2C(c1ccccn1)c1nc2ccccc2[nH]1 (stereo not given)	·	·	7.9	–	·
COc1ccc2cc3c(N)nn(C(=O)Cc4c[nH]c5ccccc45)c3nc2c1	·	–	–	–	14
COc1cccc(-c2cnc3c(NC=O)cc(-c4ccc(OC)cc4OC)cn23)c1	·	–	–	–	·
SMILES	Hsp70 act	GAA850 FXN act	SMARCA2 act	GalR3 antagonist	HIF act
CCCCCCn1c(SCCCC)nc2c1c(=O)[nH]c(=O)n2C	–	–	–	–	·
CCC(C)c1ccc2oc(-c3ccc(NC(=O)Cn4cnc5c(=O)n(C)c(=O)n(C)c54)cc3)nc2c1 (stereo not given)	–	–	–	–	10
C[C@@]12C(=O)N(c3cccc(F)c3)C(=O)N1[C@H](c1ccc(F)cc1)[C@@H]1C(=O)N(C3CCCCC3)C(=O)[C@@H]12	·	14	·	·	–
c1ccc(-c2nc3ccccc3[nH]2)cc1	·	–	–	·	–
N/C(=N\OC(=O)c1cc(Cl)ccc1Cl)c1ccccn1	–	–	–	–	–
COc1ccc(NC(=O)C2CCCN2S(=O)(=O)c2ccc3c(c2)CCC(=O)N3)c(OC)c1 (stereo not given)	–	–	7.9	–	·
